# MEX-5 binding = C. elegans MEX-5 TCR-2 RNA binding activity; Q9XUB2; MEX-5/FITC-TCR2 RNA binding, fluorescence polarization; active compounds read low; activity score (negative = inhibition of binding), % at 10 µM; actives 0.38% (n = 300,000); AID 1832;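 active = inhibition past about -25% in most replicates, and total fluorescence under double the plate's negative control median, limit read from the data; inconclusive = replicates evenly split on the limit, or fluorescence at least double controls; inactive = too little inhibition in most replicates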;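 note: 0% = DMSO and -100% = 5 µM competing unlabeled TCR2 RNA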
# eLon inh = inhibits E. coli Lon protease; P0A9M0; purified E. coli Lon protease, fluorescence polarization; inhibition, % at 7.94 µM; actives 0.42% (n = 360,000); AID 602123; in the data active = inhibition above about 13%, passing the limit was not always enough;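 note: 0% = enzyme with probe and DMSO and 100% = no enzyme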
# GLD-1 RNA inh = GLD-1-TGE RNA interaction inhibition (C. elegans); purified GLD-1 + fluorescein TGE RNA, fluorescence polarization; inhibition, % at 5.96 µM; actives 0.44% (n = 320,000);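 active = percent inhibition above a per-plate cutoff, the plate mean of test compounds plus 3 SD, cut at about 30% in these data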;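 note: 0% = DMSO wells with GLD-1 and probe and 100% = wells lacking GLD-1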
# Target sequence (Q17339 whole entry, looked up): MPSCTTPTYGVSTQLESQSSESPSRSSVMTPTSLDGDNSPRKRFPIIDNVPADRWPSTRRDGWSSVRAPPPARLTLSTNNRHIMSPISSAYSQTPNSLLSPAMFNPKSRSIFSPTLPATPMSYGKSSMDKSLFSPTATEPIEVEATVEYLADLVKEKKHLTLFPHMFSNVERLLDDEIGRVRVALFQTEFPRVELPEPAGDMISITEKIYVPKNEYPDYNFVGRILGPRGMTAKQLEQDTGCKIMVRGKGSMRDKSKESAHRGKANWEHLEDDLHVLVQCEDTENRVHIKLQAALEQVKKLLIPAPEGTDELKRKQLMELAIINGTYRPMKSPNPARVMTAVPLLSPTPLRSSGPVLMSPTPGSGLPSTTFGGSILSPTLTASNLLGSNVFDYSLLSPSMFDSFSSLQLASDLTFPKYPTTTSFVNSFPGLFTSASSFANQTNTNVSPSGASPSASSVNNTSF
# MCL1-BIM inh = disrupts human MCL1 binding to BIM-BH3 peptide; Q07820; GST-MCL1 / FITC-Bim-BH3 fluorescence polarization; inhibition, % at 10.9 µM; actives 0.68% (n = 320,000); AID 2057;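 active = inhibition above the mean inhibition of all tested compounds plus 3 SD, set per campaign, cut at about 40% in these data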;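 note: 0% = DMSO wells and 100% = unlabeled Bim-BH3 peptide control; higher means more loss of mP so more displacement of Bim peptide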
# EBV gp42 inh = EBV gp42 inhibition; actives 0.42% (n = 220,000); inhibition, % (tested at 21.74 µM); Fluorescence polarization binding assay, mP read-out; Q1HVG2; in the data active = inhibition above about 50%
# BCLXL inh = inhibitors of human Bcl-xL | GST-Bcl-xL / FITC-Bim BH3 peptide fluorescence polarization | Q07817 | actives 0.7% (n = 320,000) | inhibition, % at 10.9 µM;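 active = inhibition above the mean of all tested compounds plus 3 SD, cutoff set per campaign, cut at about 30% in these data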;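 note: 0% = DMSO wells and 100% = unlabeled Bim-BH3 peptide competitor; inhibitors lower millipolarization by displacing the labeled peptide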
# Active calls of the source: *; ? = inconclusive; nt = not tested or not shown. Most compounds without a hit are left out; they make up all but 1.5% or so of the library.
SMILES,MEX-5 binding,eLon inh,GLD-1 RNA inh,MCL1-BIM inh,EBV gp42 inh,BCLXL inh
O=C(O)c1ccc(N=Nc2c(O)[nH]c3ccc(Br)cc23)cc1,-8,-2,-3,-6,nt,1
O=C(NCc1ccco1)c1cccc2c1C(=O)c1ccc(N3CCC(Cc4ccccc4)CC3)cc1S2(=O)=O,nt,-149,91*,nt,nt,nt
COc1ccc(C2C(C#N)=C(N)OC3=C2C(=O)CC(C)(C)C3)cc1 (configuration not stated),0,-4,6,-3,-7,51*
COC/C=C/C1=CC2=CC(=O)C(C)(OC(=O)c3cnc4ccccc4n3)C(=O)C2=CN1CCc1ccccn1 (configuration not stated),-15,nt,32*,55*,nt,52*
Cc1ccc2c(c1)-c1ccccc1S(=O)(=O)N2,-1,-2,8,4,nt,5
CC(=O)Nc1ccc(S(=O)(=O)NCc2ccc(C)cc2)cc1,2,5,-7,-4,2,-4
O=C1Nc2c(Br)cccc2C1=O,nt,6,4,nt,nt,nt
Cc1ccc(-n2c(N)c(C(=O)Nc3c(C)n(C)n(-c4ccccc4)c3=O)c3nc4ccccc4nc32)cc1C,0,nt,20,61*,33,57*
C=CCn1c(=O)/c(=C/c2ccc(C)o2)s/c1=C(/C#N)C(=O)c1ccccc1,-27*,-88,-51,-50,16,-40
N#Cc1c(N)nc2c3c(sc(=N)c2c1N)NC(=O)CC3c1ccccc1 (configuration not stated),-3,-18,0,42*,0,47*
COc1ccc(-n2cc(CNCc3cnc4ccccn34)c(-c3cccc(F)c3)n2)cc1,-37*,-14,-5,-1,4,6
CCNC(=S)NC(=NCc1cccnc1)Nc1nc(C)cc(C)n1,11,-7,13,46*,nt,38*
Cc1cc(C(=O)N2CCC2(C)C(=O)Nc2cccc3c2CCCC3)nn1C (configuration not stated),nt,0,nt,nt,nt,nt
Cc1occc1C(=O)N/N=C/c1cccc2ccccc12,4,-4,4,14,nt,3
COC(=O)c1c(NC(=O)Cc2ccc(OC)c(S(=O)(=O)N3CCOCC3)c2)sc(C)c1C,-1,-3,4,-1,nt,3
COC(=O)CN1C(=O)N(c2ccccc2)C(N(O)C(=O)Nc2ccccc2)C1(C)C (configuration not stated),-1,-4,1,6,139*,2
C#CCn1cc(C=C2C(=O)c3ccccc3C2=O)c2ccccc21,-2,-16,nt,nt,95*,nt
CC(=O)Nc1ccc(N=Cc2c(O)c3ccccc3oc2=O)cc1,-10,-4,nt,nt,nt,nt
C(=N\NC1=Nc2cccc3cccc1c23)/c1ccccc1,-11,-65,32*,-20,148*,-2
CCOCCCNc1nc2nc3ccc(C)cn3c(=O)c2cc1C(=O)NCC1CCCO1 (configuration not stated),-34*,-2,-1,2,-11,8
Cc1cc(C(=O)NNC(=O)c2cccc([N+](=O)[O-])c2)n[nH]1,nt,4,-1,10,nt,0
CCCn1c(/C=C/c2ccccc2)nc2ccccc21,-3,2,-4,0,-7,2
O=C(OCCN1C(=O)c2ccccc2C1=O)c1ccc(S(=O)(=O)N2CCCCCC2)cc1,nt,10,12,-4,9,0
COc1ccccc1/C=c1\sc2nc(-c3ccccc3OC)nn2c1=O,nt,-1,1,-3,-2,6
O=C(Cc1cccs1)Nc1nnc(CCc2ccccc2)s1,0,-6,4,5,-13,0
SMILES,MEX-5 binding,eLon inh,GLD-1 RNA inh,MCL1-BIM inh,EBV gp42 inh,BCLXL inh
Cc1cc2cc(CNC(=O)CCC(=O)O)ccc2n1C,-4,-4,17,15,-18,18
CCOCCCNC(=O)c1ccc(N2CC3CC(C2)c2cccc(=O)n2C3)c(NC(=O)Nc2cccc(OC)c2)c1 (configuration not stated),-1,7,4,4,nt,10
Cn1cccc1CC(=O)N/N=C/c1cccc2ccccc12,1,3,36*,37,5,46*
C=CC1=C2C=C(C3CC3)N(CCCN(CC)CC)C=C2C(=O)C(C)(OC(=O)c2ccco2)C1=O (configuration not stated),-8,26,15,39,nt,41*
CC(=O)N(Cc1ccccc1)c1ncc2c(n1)c(=O)c(C#N)c1ccccn12,-8,-5,18,45*,32,34*
CCOC(=O)C1(Cc2ccccc2C(F)(F)F)CCN(C2CCN(C(C)C)CC2)CC1,-7,-6,7,-2,-11,4
Cc1ccc(N2C(=O)C3CCC(C)(C2=O)C3(C)C)cc1C (configuration not stated),3,9,7,-2,-4,38*
O=C(/C=C/c1cccs1)N1CCC2(CC1)Oc1ccc(F)cc1C(=O)C21CC(c2ccc(Cl)cc2)=NO1 (configuration not stated),1,12,-4,-4,-17,31*
CC(=O)N1CCC(C(=O)Nc2ccc(S(=O)(=O)N3CCCC(C)C3)cc2)CC1 (configuration not stated),nt,-4,nt,nt,nt,nt
CCOCCCNc1nc2c(C)cccn2c(=O)c1/C=C1\SC(=S)N(C(C)CC)C1=O (configuration not stated),?,-115,-67,-119,133*,-82
CC(=O)C1=C(c2cccc([N+](=O)[O-])c2)N(C(C)=O)n2c(C)nnc2S1,-47*,6,8,10,4,5
CC(=O)c1c(N2CCOCC2)nc2ccc(Br)cc2c1-c1ccccc1,-1,9,-1,2,8,5
Cc1nc(CNS(=O)(=O)c2ccc(F)cc2)cs1,3,-8,nt,nt,nt,nt
CCNC(=O)C1(C)CCCN(C(=O)c2oc3ccccc3c2C)C1 (configuration not stated),nt,-4,nt,nt,nt,nt
Nn1c(-c2ccc(O)cc2)nnc1-c1ccc(O)cc1,-2,7,-3,1,-13,6

# High-throughput results (PubChem)
